Data as given in PubChem BioAssay (EPA / NIEHS).
“And” between values parts separate entries of the source, which are not always exact repeats. Equal values may be shown once. Records with an inconclusive call do not appear. The source made the active and inactive calls. The calls were made as follows, unless noted: active = hit-call score of the fitted dose curve at least 0.9, where 1 is the maximum; inactive = score below 0.9.

Key:
[1] = read-out: E-selectin (Homo sapiens) (UniProt P16581); assay: BSK_SAg_Eselectin: BioMAP Diversity Plus: SAg Assay for Eselectin Biomarker Activity (AID 2283091); conditions: primary human HUVEC with PBMC; actives raise or lower the signal
Method in brief: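 Endpoint values derive from bidirectional fitting relative to DMSO, using ELISA-measured E-selectin in a human vascular co-culture (umbilical vein endothelium plus PBMC) sampled 24 h after dosing.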

[2] = read-out: Monokine induced gamma interferon (MIG), CXCL9 (gene 4283); assay: BSK_SAg_MIG: BioMAP Diversity Plus: SAg Assay for Monokine induced gamma interferon (MIG) Biomarker Activity (AID 2283092); conditions: primary human HUVEC with PBMC; actives raise or lower the signal
Method in brief: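 Endothelial cells and PBMC were co-cultured, exposed to test chemicals, and sampled 24 h later. MIG was measured by ELISA, and responses were fitted in both directions relative to DMSO.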

[3] = BSK_SAg_PBMCCytotoxicity: PBMC Cytotoxicity Assessment in the BioMAP Diversity Plus: SAg Assay (AID 2283093); conditions: primary human HUVEC with PBMC;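 also: fitted both ways against DMSO so a hit may be loss or gain of signal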;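 as to AC50: PBMC superantigen activated with SEB plus TSST-1 one hour after compound addition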
Method in brief: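 PBMC viability by Alamar Blue reduction, fluorescence read at 546/580 nm after 6 h dye exposure. Cells were dosed 1 h before SEB plus TSST-1 activation (20 ng/mL final each), then held 90 h; endothelial/PBMC human co-culture.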

[4] = read-out: Interleukin-8 (IL8), CXCL8 (gene 3576); assay: BSK_SAg_IL8: BioMAP Diversity Plus: SAg Assay for Interleukin-8 (IL8) Biomarker Activity (AID 2283094); conditions: primary human HUVEC with PBMC; actives raise or lower the signal
Method in brief: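 Primary human endothelial cells with PBMC, exposed 24 h; IL-8 determined by ELISA, analysed bidirectionally relative to DMSO.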

[5] = BSK_SAg_Proliferation: Cell Proliferation Assessment in the BioMAP Diversity Plus: SAg Assay (AID 2283095); conditions: primary human HUVEC with PBMC;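 also: relative cell number as total protein by SRB absorbance in sub-confluent culture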
Method in brief: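 A human primary co-culture of umbilical vein endothelium and blood mononuclear cells receives compound; relative cell number is quantified at 96 h by SRB staining and 560 nm absorbance, with DMSO-referenced bidirectional curve fitting.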

[6] = BSK_SAg_SRB: Viability Assessment in the BioMAP Diversity Plus: SAg Assay (AID 2283096); conditions: primary human HUVEC with PBMC;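 also: cells read one day after compound addition; hits may be either gain or loss of signal compared with DMSO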
Method in brief: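 Compounds were added to a human vascular co-culture of umbilical vein endothelium and PBMC. After 24 h, parallel cultures were fixed with 10% TCA, stained with 0.1% sulforhodamine B and read at 560 nm. Gain or loss of signal was fitted relative to DMSO.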

[7] = target: human Caspase 5 (CASP5), CASP5 (gene 838) (UniProt P51878); assay: NVS_ENZ_hCASP5: NovaScreen (NVS) Enzymatic Assay for human Caspase 5 (CASP5) (AID 2283137; active = hit-call score of the fitted dose curve at least 0.9, where 1 is the maximum)
Method in brief: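 Caspase 5 enzyme activity, detected as fluorescence signal loss, is measured in a biochemical format using E. coli-expressed protein. Reading occurs 2 hours post-dosing. Screening runs at 25 uM, with confirmed actives titrated to 50 uM maximum.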

[8] = target: human CYP2C9, CYP2C9 (gene 1559) (UniProt P11712); assay: NVS_ADME_hCYP2C9: NovaScreen (NVS) CYP450-related Enzyme Activity (ADME) Assay for human CYP2C9 (AID 2283108; active = hit-call score of the fitted dose curve at least 0.9, where 1 is the maximum)
Method in brief: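 Recombinant human CYP2C9 expressed in SF9 cells, fluorogenic substrate, fluorescence read 0.75 h after dosing. Chemicals first run in duplicate at 10 uM, with actives followed in concentration series; loss of signal versus acetonitrile baseline.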

[9] = target: Cytochrome P450 2C19 (Homo sapiens) (UniProt P33261); assay: NVS_ADME_hCYP2C19: NovaScreen (NVS) CYP450-related Enzyme Activity (ADME) Assay for human CYP2C19 (AID 2283113; active = hit-call score of the fitted dose curve at least 0.9, where 1 is the maximum;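 as to AC50: potency for inhibition seen as loss of fluorescent signal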)
Method in brief: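 Biochemical CYP2C19 inhibition screen: insect-cell recombinant protein plus fluorescent substrate, 1 h, fluorescence intensity. Acetonitrile defined baseline activity. Single 10 uM concentration in duplicate, with concentration-response follow-up for actives.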

[10] = target: human AKT serine/threonine Kinase 1 (AKT1), AKT1 (gene 207) (UniProt P31749); assay: NVS_ENZ_hAKT1: NovaScreen (NVS) Enzymatic Assay for human AKT serine/threonine Kinase 1 (AKT1) (AID 2283138; active = hit-call score of the fitted dose curve at least 0.9, where 1 is the maximum)
Method in brief: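 A biochemical assay with recombinant enzyme and specific substrate, read by fluorescence intensity with mobility-shift separation 1 hour after dosing. Actives from 25 uM duplicate screening were titrated up to 50 uM against DMSO baseline.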

[11] = target: human CYP2D6, CYP2D6 (gene 1565) (UniProt P10635); assay: NVS_ADME_hCYP2D6: NovaScreen (NVS) CYP450-related Enzyme Activity (ADME) Assay for human CYP2D6 (AID 2283107; active = hit-call score of the fitted dose curve at least 0.9, where 1 is the maximum)
Method in brief: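 Biochemical fluorescence assay, insect-cell-derived enzyme. Read at 1 h; inhibition taken from loss of signal against acetonitrile. Screened at 10 uM in duplicate, with concentration series for actives.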

[12] = target: human CYP2B6, CYP2B6 (gene 1555) (UniProt P20813); assay: NVS_ADME_hCYP2B6: NovaScreen (NVS) CYP450-related Enzyme Activity (ADME) Assay for human CYP2B6 (AID 2283101; active = hit-call score of the fitted dose curve at least 0.9, where 1 is the maximum)
Method in brief: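 Cell-free recombinant enzyme assay with a fluorogenic substrate; fluorescence intensity read 1 hour after dosing. Loss of signal relative to acetonitrile negative control indicates inhibition. Primary screen run in duplicate at 10 uM, actives then tested in concentration series.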

[13] = target: human CYP1A2, CYP1A2 (gene 1544) (UniProt P05177); assay: NVS_ADME_hCYP1A2: NovaScreen (NVS) CYP450-related Enzyme Activity (ADME) Assay for human CYP1A2 (AID 2283102; active = hit-call score of the fitted dose curve at least 0.9, where 1 is the maximum;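 as to AC50: potency for inhibition since loss of fluorescence marks reduced CYP1A2 activity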)
Method in brief: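 Inhibition scored as decrease in fluorescent product versus acetonitrile negative control. Enzyme: insect-cell recombinant human CYP1A2, substrate-specific, cell-free. Reading at 0.5 h; 10 uM duplicate initial screen with positive and negative controls on every plate.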

[14] = target: Cytochrome P450 3A4 (Homo sapiens) (UniProt P08684); assay: NVS_ADME_hCYP3A4: NovaScreen (NVS) CYP450-related Enzyme Activity (ADME) Assay for human CYP3A4 (AID 2283110; active = hit-call score of the fitted dose curve at least 0.9, where 1 is the maximum)
Method in brief: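 Recombinant CYP3A4 from insect cells, fluorescence enzyme read-out, 0.33 h after chemical addition. Acetonitrile = negative control/baseline. Primary HTS: 10 uM in duplicate; actives re-tested in concentration series.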

[15] = target: human Acid Phosphatase 1 (ACP1), ACP1 (gene 52) (UniProt P24666); assay: NVS_ENZ_hACP1: NovaScreen (NVS) Enzymatic Assay for human Acid Phosphatase 1 (ACP1) (AID 2283136; active = hit-call score of the fitted dose curve at least 0.9, where 1 is the maximum)
Method in brief: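 Cell-free fluorescence read-out of phosphatase activity, substrate and product separated by mobility shift, taken 1.5 h after compound addition; protein produced in Sf9. Single 25 uM duplicate screen, followed by concentration series for actives, scored as signal loss relative to DMSO.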

Chain of E-selectin (Homo sapiens) (P16581 whole entry, looked up): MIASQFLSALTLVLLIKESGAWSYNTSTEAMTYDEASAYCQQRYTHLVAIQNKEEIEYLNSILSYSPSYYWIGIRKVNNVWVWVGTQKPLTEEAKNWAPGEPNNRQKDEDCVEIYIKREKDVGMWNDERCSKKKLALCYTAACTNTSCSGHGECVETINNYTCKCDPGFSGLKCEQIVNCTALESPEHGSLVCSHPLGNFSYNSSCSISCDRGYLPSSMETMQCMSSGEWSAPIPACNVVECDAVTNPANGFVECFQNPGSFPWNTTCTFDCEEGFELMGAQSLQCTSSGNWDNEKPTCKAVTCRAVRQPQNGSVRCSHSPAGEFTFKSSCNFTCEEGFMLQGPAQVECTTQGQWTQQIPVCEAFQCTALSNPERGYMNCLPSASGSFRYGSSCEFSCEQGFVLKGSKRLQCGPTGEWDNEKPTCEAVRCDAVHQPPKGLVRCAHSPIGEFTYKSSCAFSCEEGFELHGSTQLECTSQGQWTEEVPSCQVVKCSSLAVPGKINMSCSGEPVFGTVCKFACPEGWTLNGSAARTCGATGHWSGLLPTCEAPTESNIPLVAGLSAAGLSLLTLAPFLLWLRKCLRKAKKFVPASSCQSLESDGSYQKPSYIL
Chain of human CYP2C9, CYP2C9 (gene 1559) (P11712 whole entry, looked up): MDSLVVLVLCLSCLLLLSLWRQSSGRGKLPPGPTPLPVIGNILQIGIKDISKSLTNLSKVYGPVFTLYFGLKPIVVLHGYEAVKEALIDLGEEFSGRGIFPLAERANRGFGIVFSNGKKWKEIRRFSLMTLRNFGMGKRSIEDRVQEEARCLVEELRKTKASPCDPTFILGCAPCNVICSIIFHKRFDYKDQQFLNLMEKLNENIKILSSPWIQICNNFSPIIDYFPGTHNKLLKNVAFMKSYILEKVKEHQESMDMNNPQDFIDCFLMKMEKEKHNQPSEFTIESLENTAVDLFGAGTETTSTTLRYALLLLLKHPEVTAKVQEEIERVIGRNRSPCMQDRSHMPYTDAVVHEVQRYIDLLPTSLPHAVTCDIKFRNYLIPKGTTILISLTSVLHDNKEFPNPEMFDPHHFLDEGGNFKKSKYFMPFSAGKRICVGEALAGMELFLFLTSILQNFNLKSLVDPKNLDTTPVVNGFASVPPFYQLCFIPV
Chain of human Caspase 5 (CASP5), CASP5 (gene 838) (P51878 whole entry, looked up): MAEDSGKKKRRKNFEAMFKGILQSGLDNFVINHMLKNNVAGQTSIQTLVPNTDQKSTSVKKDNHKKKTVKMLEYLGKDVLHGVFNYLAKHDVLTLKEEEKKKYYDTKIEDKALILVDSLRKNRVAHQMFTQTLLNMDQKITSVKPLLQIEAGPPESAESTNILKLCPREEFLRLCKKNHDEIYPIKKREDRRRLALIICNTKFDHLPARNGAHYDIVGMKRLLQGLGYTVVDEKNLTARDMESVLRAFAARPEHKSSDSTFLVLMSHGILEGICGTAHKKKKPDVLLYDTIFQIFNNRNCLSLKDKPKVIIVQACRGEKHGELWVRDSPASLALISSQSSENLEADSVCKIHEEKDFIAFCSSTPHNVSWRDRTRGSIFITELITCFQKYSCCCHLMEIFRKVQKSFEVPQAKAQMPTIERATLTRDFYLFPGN
Chain of human CYP2D6, CYP2D6 (gene 1565) (P10635 whole entry, looked up): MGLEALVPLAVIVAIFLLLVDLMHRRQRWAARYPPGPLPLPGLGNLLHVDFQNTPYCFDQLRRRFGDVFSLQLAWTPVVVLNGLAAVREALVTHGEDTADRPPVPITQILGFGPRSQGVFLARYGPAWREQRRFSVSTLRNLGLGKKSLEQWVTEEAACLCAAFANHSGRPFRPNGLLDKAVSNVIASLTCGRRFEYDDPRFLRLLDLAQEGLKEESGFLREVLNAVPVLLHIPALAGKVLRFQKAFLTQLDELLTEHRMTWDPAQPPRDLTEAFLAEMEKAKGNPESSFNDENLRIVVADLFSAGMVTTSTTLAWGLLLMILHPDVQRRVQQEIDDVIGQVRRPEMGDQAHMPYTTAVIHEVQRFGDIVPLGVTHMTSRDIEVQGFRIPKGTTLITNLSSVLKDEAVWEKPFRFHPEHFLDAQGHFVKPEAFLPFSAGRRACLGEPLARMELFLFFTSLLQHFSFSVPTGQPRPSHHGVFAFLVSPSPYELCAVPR
Chain of human CYP1A2, CYP1A2 (gene 1544) (P05177 whole entry, looked up): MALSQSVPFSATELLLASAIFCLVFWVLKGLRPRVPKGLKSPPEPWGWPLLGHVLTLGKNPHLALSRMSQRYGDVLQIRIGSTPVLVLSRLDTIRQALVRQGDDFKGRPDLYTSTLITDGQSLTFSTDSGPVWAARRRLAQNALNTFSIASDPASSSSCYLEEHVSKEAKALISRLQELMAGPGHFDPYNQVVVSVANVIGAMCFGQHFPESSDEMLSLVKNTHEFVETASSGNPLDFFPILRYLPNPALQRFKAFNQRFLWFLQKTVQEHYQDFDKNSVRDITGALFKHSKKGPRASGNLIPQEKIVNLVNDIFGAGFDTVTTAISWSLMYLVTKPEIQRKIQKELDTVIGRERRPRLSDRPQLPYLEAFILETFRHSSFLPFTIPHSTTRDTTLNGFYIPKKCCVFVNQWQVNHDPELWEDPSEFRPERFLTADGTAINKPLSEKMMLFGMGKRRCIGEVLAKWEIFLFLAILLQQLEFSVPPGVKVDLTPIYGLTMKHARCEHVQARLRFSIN
Chain of human AKT serine/threonine Kinase 1 (AKT1), AKT1 (gene 207) (P31749 whole entry, looked up): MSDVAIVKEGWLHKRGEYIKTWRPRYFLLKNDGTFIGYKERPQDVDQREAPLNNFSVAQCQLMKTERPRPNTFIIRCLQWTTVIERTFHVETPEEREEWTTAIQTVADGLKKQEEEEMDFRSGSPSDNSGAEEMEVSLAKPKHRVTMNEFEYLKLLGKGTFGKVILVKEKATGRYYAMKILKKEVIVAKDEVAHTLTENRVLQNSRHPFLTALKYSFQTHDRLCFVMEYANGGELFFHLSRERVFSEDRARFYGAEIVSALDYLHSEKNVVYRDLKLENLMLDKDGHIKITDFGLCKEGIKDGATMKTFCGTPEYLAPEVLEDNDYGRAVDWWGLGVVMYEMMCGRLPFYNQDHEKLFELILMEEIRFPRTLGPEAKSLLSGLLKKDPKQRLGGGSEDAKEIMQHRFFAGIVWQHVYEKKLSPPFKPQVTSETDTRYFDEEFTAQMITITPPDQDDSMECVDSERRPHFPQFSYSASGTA
Chain of human Acid Phosphatase 1 (ACP1), ACP1 (gene 52) (P24666 whole entry, looked up): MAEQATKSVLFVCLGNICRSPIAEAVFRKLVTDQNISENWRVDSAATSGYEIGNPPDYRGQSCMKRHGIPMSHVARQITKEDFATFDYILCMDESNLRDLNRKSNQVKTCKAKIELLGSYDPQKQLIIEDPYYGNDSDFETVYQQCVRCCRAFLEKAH
Chain of human CYP2B6, CYP2B6 (gene 1555) (P20813 whole entry, looked up): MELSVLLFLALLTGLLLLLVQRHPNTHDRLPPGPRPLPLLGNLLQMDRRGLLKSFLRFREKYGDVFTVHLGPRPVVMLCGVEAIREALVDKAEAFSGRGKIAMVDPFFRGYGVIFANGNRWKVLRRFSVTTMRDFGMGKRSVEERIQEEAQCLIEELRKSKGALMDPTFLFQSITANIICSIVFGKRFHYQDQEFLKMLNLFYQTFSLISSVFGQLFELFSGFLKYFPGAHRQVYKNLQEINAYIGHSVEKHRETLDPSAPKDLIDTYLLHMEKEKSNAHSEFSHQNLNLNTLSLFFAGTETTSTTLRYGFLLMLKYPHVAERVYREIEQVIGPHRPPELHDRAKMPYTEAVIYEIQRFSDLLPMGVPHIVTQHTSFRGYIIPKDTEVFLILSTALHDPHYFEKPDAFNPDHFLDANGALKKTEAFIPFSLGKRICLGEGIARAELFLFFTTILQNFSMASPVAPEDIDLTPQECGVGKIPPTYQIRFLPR
Chain of Cytochrome P450 3A4 (Homo sapiens) (P08684 whole entry, looked up): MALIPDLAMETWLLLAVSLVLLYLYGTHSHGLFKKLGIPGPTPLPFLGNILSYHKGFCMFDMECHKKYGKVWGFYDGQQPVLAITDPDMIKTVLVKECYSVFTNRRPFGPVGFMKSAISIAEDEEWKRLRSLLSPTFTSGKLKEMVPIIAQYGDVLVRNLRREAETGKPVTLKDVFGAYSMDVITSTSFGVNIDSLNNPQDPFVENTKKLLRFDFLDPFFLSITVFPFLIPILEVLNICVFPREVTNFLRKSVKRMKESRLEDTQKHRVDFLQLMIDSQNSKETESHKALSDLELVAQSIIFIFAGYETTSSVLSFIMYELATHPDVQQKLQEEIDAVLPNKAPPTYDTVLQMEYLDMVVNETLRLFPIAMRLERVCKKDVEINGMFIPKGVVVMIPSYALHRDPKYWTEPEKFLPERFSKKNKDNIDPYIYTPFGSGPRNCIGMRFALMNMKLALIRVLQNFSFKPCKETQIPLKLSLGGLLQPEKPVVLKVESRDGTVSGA

For `CCCCCCCCCCCCCCCCOS(=O)(=O)O`, the outcome [1] was “inactive”, the outcome [2] was “inactive” and the outcome [3] was “inactive”. The outcome [4] was “inactive”, the outcome [5] was “inactive” and the outcome [6] was “inactive”. The AC50 [7] was 2.18 µM (active).

In the case of `OC(Cn1cncn1)(Cn1cncn1)c1ccc(F)cc1F`, the outcome [1] is reported as “inactive”, the outcome [2] is reported as “inactive” and the outcome [3] is reported as “inactive”. For the same compound, the outcome [4] was “inactive”, the outcome [5] was “inactive” and the outcome [6] was “inactive”. For the same compound, the outcome [8] was “inactive”.

In the case of `CCCCN1C(=O)[C@@H]([C@H](O)C2CCCCC2)NC(=O)C12CCN(Cc1ccc(Oc3ccc(C(=O)O)cc3)cc1)CC2`, the outcome [1] is reported as “inactive”, the outcome [2] is reported as “inactive” and the outcome [3] is reported as “inactive”. For the same compound, the outcome [4] was “inactive”, the outcome [5] was “inactive” and the outcome [6] was “inactive”.

With `COCc1nnc(-c2ccc[n+]([O-])c2)n1-c1c(Cl)c(Cl)cc2[nH]c(=O)c(=O)[nH]c12` the outcome [1] was “inactive”, the outcome [2] was “inactive” and the outcome [3] was “inactive”. For the same compound, the outcome [4] was “inactive”, the outcome [5] was “inactive” and the outcome [6] was “inactive”. The AC50 [9] was 4.13 µM (active).

In the case of `CCCCC(CC)C(=O)OCCOCCOCCOC(=O)C(CC)CCCC` (configuration not stated), the outcome [1] is reported as “inactive”, the outcome [2] is reported as “inactive” and the outcome [3] is reported as “inactive”. The outcome [4] was “inactive”, the AC50 [5] was 24.7 µM (active) and the outcome [6] was “inactive”.

For `NC(=O)N1c2ccccc2C=Cc2ccccc21`, the outcome [1] was “inactive”, the outcome [2] was “inactive” and the outcome [3] was “inactive”. The outcome [4] was “inactive”, the outcome [5] was “inactive” and the outcome [6] was “inactive”. For the same compound, the outcome [9] was “inactive”.

With `Cc1nccn1-c1ccc(Sc2cccc(C3(C(N)=O)CCOCC3)c2)cc1` the AC50 [1] was 8.95 µM (active), the outcome [2] was “inactive” and the outcome [3] was “inactive”. The AC50 [4] was 5.42 µM (active), the AC50 [5] was 5.48 µM (active) and the outcome [6] was “inactive”. The AC50 [8] was 5.01 µM (active) and the AC50 [9] was 5.95 µM (active).

For `NNC(=O)c1ccncc1`, the outcome [1] was “inactive”, the outcome [2] was “inactive” and the AC50 [3] was 5.14 µM (active). The outcome [4] was “inactive”, the outcome [5] was “inactive” and the outcome [6] was “inactive”. The AC50 [9] was 1.49 µM (active) and the outcome [10] was “inactive”.

In the case of `Nc1ccn([C@@H]2O[C@H](CO)[C@@H](O)[C@@H]2O)c(=O)n1`, the AC50 [1] is reported as 8.71 µM (active), the outcome [2] is reported as “inactive” and the AC50 [3] is reported as 12 µM (active). The outcome [4] was “inactive”, the AC50 [5] was 14.1 µM (active) and the AC50 [6] was 20 µM (active).

With `O=C1CN(N=Cc2ccc([N+](=O)[O-])o2)C(=O)N1` the AC50 [1] was 9.33 µM (active), the outcome [2] was “inactive” and the outcome [3] was “inactive”. The outcome [4] was “inactive”, the AC50 [5] was 9.07 µM (active) and the outcome [6] was “inactive”. For the same compound, the AC50 [11] was 4.5 µM (active).

For `CCCCCCCCCC`, the outcome [1] was “inactive”, the outcome [2] was “inactive” and the outcome [3] was “inactive”. For the same compound, the outcome [4] was “inactive”, the outcome [5] was “inactive” and the outcome [6] was “inactive”. For the same compound, the AC50 [12] was 10 µM (active), the outcome [13] was “inactive” and the outcome [11] was “inactive”. For the same compound, the AC50 [8] was 15.1 µM (active), the AC50 [14] was 6.55 µM (active) and the AC50 [9] was 5.72 µM (active).

In the case of `Cc1ncc([C@@H](CCCCCCc2ccc3c(n2)NCCC3)CC(=O)O)cn1`, the outcome [1] is reported as “inactive”, the outcome [2] is reported as “inactive” and the outcome [3] is reported as “inactive”. The outcome [4] was “inactive”, the outcome [5] was “inactive” and the outcome [6] was “inactive”. For the same compound, the outcome [15] was “inactive” and the outcome [10] was “inactive”.

In the case of `CCc1ccc(O)c(C(C)(C)C)c1`, the AC50 [1] is reported as 29.6 µM (active), the outcome [2] is reported as “inactive” and the AC50 [3] is reported as 34.7 µM (active). The outcome [4] was “inactive”, the AC50 [5] was 33 µM (active) and the AC50 [6] was 35.8 µM (active).

In the case of `O=C(Cl)C(F)(F)C(F)(F)C(F)(F)C(=O)Cl`, the outcome [1] is reported as “inactive”, the outcome [2] is reported as “inactive” and the outcome [3] is reported as “inactive”. For the same compound, the outcome [4] was “inactive”, the outcome [5] was “inactive” and the outcome [6] was “inactive”.

For `CC(C)C(=O)Nc1ccc([N+](=O)[O-])c(C(F)(F)F)c1`, the outcome [1] was “inactive”, the outcome [2] was “inactive” and the outcome [3] was “inactive”. The outcome [4] was “inactive”, the outcome [5] was “inactive” and the outcome [6] was “inactive”. For the same compound, the AC50 [13] was 5.33 µM (active), the outcome [8] was “inactive” and the AC50 [9] was 3.2 µM (active).

With `CCCCCCCC1CCC(=O)O1` (configuration not stated) the outcome [1] was “inactive”, the outcome [2] was “inactive” and the outcome [4] was “inactive”. For the same compound, the outcome [5] was “inactive” and the outcome [6] was “inactive”.

With `CCCc1ccccc1` the outcome [1] was “inactive”, the outcome [2] was “inactive” and the outcome [3] was “inactive”. The outcome [4] was “inactive”, the outcome [5] was “inactive” and the outcome [6] was “inactive”.

With `FC(F)(F)COC(OCC(F)(F)F)OCC(F)(F)F` the outcome [1] was “inactive”, the outcome [2] was “inactive” and the outcome [3] was “inactive”. The outcome [4] was “inactive”, the outcome [5] was “inactive” and the outcome [6] was “inactive”.

For `O=C(O)[C@H](O)[C@@H](O)C(=O)O`, the outcome [1] was “inactive”, the outcome [2] was “inactive” and the outcome [3] was “inactive”. For the same compound, the outcome [4] was “inactive”, the outcome [5] was “inactive” and the outcome [6] was “inactive”.

With `OCCC(F)(F)C(F)(F)C(F)(F)C(F)(F)F` the outcome [1] was “inactive”, the outcome [2] was “inactive” and the outcome [3] was “inactive”. For the same compound, the outcome [4] was “inactive”, the outcome [5] was “inactive” and the outcome [6] was “inactive”.

With `OCc1c[nH]c2ccccc12` the outcome [1] was “inactive”, the outcome [2] was “inactive” and the outcome [3] was “inactive”. For the same compound, the AC50 [4] was 0.0481 µM (active), the AC50 [5] was 31.1 µM (active) and the outcome [6] was “inactive”. For the same compound, the AC50 [9] was 0.574 µM (active) and the AC50 [7] was 25 µM (active) and 29.7 µM (active).
